High-throughput results (PubChem)
FBPA coupling cs: inhibits coupling enzyme system, counter-screen for aldolase hits. coupling enzyme system counterscreen, AmpLite Red fluorescence. activity change, negative = inhibition, % at 58.2 µM, hits read low. actives 0.67% (n = 290,000); in the data active = activity change below about -30%
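Fluorescence at 525 nm excitation and 598 nm emission measured inhibition of the coupled detection system without aldolase. Compounds (at 57.5 uM final) were preincubated 10 min at room temperature with coupling enzyme reagent before a 20 min substrate/AmpLite Red step.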
PI4K2A inh: inhibitors of human PI4K2A | Q9BTU6 | purified PI4K2A, ADP-Glo luminescence, 1 h; active compounds read low | activity change, negative = inhibition, % at 76.9 µM | actives 0.13% (n = 420,000) | AID 1346378; in the data active = activity change below about -50%; inconclusive = mostly about -30% to -49%;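 note: -100% = wells without enzyme as full effect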
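In this quantitative HTS, ADP production by PI4K2A was quantified luminescently after 1 h at ambient temperature; 100 microM adenosine served as plate-quality control.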
GALK inh: blocks human galactokinase activity; P51570; Purified GALK, Kinase-Glo residual ATP luminescence; Potency, µM (titrated, usually from 57.5 µM), for inactives: at the highest dose activity change, negative = inhibition, actives largely listed as inhibitors; actives 0.007% (n = 270,000); AID 1868; note: potency is the fitted concentration of half-maximal effect
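Human GALK (5 nM) with 35 uM ATP and 100 uM galactose in 20 mM HEPES pH 8.0, 5 mM MgCl2, 60 mM NaCl, 1 mM DTT, 0.01% BSA. After 1 h at room temperature, leftover ATP was read by Kinase-Glo Plus luminescence.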
Eya2 inh: inhibitors of human Eya2 phosphatase activity; O00167; recombinant Eya2, OMFP fluorescence dephosphorylation (OMFP is methylfluorescein phosphate); Potency, µM (highest dose often 76.9 µM), inactives show at the top dose activity, negative = inhibition, most hits filed as inhibitors; actives 0.006% (n = 330,000); AID 488837; note: potency is the fitted concentration of half-maximal effect
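Eya2 protein (added as 0.2 uM solution) was preincubated with compound for 10 min at ambient temperature in 50 mM HEPES pH 7.5, 50 mM NaCl, 5 uM MgCl2, 0.05% BSA, 1 mM DTT. OMFP (added at 50 uM) then reacted 10 min; fluorescence read at 485/525 nm.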
USP2a block: blocks human ubiquitin-specific protease USP2a | AID 463254 | actives 0.01% (n = 330,000) | O75604 | Potency, µM (titrated, usually from 38.3 µM), for inactives: top-dose activity change, negative = inhibition, hits mostly inhibitors | USP2 core, Ub-CHOP2 coupled fluorogenic reporter, 485/531;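 note: potency is the fitted concentration of half-maximal effect; plate controls were DMSO wells for no effect and full inhibition by NEM control for full effect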
Target sequence (O75604 whole entry, looked up): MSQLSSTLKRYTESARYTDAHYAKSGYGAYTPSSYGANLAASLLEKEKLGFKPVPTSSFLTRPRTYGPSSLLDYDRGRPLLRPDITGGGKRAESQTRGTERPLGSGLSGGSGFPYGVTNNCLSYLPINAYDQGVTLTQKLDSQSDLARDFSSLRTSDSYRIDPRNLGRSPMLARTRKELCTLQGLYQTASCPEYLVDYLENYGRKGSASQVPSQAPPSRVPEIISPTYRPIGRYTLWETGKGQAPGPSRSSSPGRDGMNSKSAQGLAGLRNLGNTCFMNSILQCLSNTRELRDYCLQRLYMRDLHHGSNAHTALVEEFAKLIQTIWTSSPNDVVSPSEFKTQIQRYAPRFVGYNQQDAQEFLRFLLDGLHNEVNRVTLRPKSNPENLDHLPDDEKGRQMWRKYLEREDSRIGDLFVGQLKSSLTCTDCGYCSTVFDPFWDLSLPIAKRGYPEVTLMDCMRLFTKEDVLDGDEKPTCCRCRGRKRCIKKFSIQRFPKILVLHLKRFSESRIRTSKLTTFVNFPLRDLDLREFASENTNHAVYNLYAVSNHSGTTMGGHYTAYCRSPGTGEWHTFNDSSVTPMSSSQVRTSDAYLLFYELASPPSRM
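Cell-free coupled assay: 10nM USP2 core preincubated 30min RT with compound in Tris-HCl pH 8.0/CaCl2/CHAPS buffer, then 25nM Ub-CHOP2 and 25nM reporter substrate; fluorescence (Ex 485/Em 531) read after 60min RT, normalized to NEM inhibition, concentration-response curves fitted.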
USP1 inh: blocks the human USP1/UAF1 deubiquitinase complex. O94782. recombinant USP1/UAF1, Ub-Rhodamine cleavage fluorescence. Potency, µM (top dose mostly 57.1 µM), without a hit: at the highest dose activity change, negative = inhibition, actives largely listed as inhibitors. actives 0.23% (n = 390,000); note: potency is the fitted concentration of half-maximal effect; nearly all actives have a fitted effect of over 60% in size
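In this screen, compounds sit with the deubiquitinase complex (1nM) for 15 min at room temperature before Ub-Rho is added at 150nM final. Fluorescence rise is then followed for 6 reads every 60 seconds.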
An asterisk follows results filed as active; ? = inconclusive; / = not tested or not shown; ! = not confirmed by another sample. Rows were chosen to be rich in hits. Some 0.71% of all compounds tested hit in one or more screens of this group. Unless noted, calls come from the whole dose curve; as a rule, active = well fitted curve in the direction sought with a large enough effect; inconclusive = small, poorly fitted or top-dose-only effect, or another doubt; inactive = no such curve, though single readings can be large; an effect the other way counts as inactive or inconclusive. Unless noted, % is set by controls: 0 for no effect and ±100 for the full control effect.

SMILES | FBPA coupling cs | PI4K2A inh | GALK inh | Eya2 inh | USP2a block | USP1 inh
CCCSc1oc(-c2ccco2)nc1S(=O)(=O)c1ccccc1 | -35.9* | -0.1 | -1.8% | 1.2% | -4.3% | -23.5%
CCc1ccc(S(=O)(=O)/N=C2/C=C(Sc3ncn[nH]3)C(=O)c3ccccc32)cc1 | -57.6* | -56.3* | -3.7% | -6.2% | 1.4% | 1.78µM*
C[C@@H]1C[C@H]2[C@@H]3CCC4=CC(=O)C=C[C@]4(C)[C@@]3(F)[C@@H](O)C[C@]2(C)[C@@]1(O)C(=O)COC(=O)c1ccncc1 | / | -1.4 | / | / | / | /
Oc1ccc2c(c1)C1CCCC1(N1CCOCC1)O2 (centres undefined) | -37.5* | -2.1 | 2.8% | 7.1% | 0.2% | -24.9%
Nc1cc2sc(-c3ccc(C(=O)O)cc3)nc2cc1Cl | -4.1 | -75.6* | 6.5% | -2.4% | 2.8% | -11.4%
Oc1c(C=Nc2ccccc2)sc2ccccc12 | 0.2 | ? | 2.1% | -6.1% | -0.2% | -20.6%
O[C@H](COc1ccc(C(F)(F)F)cc1)CN1CCC(C(O)(c2ccccc2)c2ccccc2)CC1 | / | -3.1 | / | / | / | /
COc1ccc([N+](=O)[O-])cc1/C=N/NC(=O)CNC(=O)c1cccc(F)c1 | -16.3 | -1.0 | -0.5% | 3.2% | 1.8% | -9.6%
NNC(=O)c1ccc2nc(-c3ccc(Br)cc3)cn2c1 | -2.6 | -14.1 | -2.8% | -19.2% | 1.6% | -17.7%
Oc1ccc2oc3c(c2c1/C=N/n1cnnc1)CCCC3 | -4.6 | 0.6 | 4.9% | -5.5% | -2.0% | -20.5%
N#C/C(=C/c1ccc(N2CCCCCC2)o1)c1cccc(F)c1 | -47.6* | 5.2 | -4.5% | 22.3% | 0.8% | 25.1µM*
Cc1cc(C)c(S(=O)(=O)/N=C2\C=C(Nc3ccc(C(=O)O)cc3)C(=O)c3ccccc32)c(C)c1 | -41.7* | ? | -2.3% | -27.8% | -11.1% | 14.1µM*
CCOc1cc(S(=O)(=O)n2c(C)nc3ccccc32)ccc1F | 2.7 | -2.3 | 0.0% | -1.6% | -0.9% | -15.4%
COc1cc2c(C#N)c(N3CCN(C)CC3)nc(N)c2c(N)n1 | -13.3 | / | -0.8% | 16.9% | 5.3% | /
Cc1nn(-c2ccccc2)c2c1C1(C(=O)N(C(C)C)c3ccccc31)C(C#N)=C(N)O2 (centres undefined) | -55.0* | -3.8 | 1.9% | 11.8% | -7.1% | -10.6%
Nc1nc(=O)n([C@@H]2O[C@H](CO)[C@@H](O)[C@@H]2F)cc1I | / | -0.5 | / | / | / | /
O=C1C=C(c2c(O)ccc3ccccc23)c2ccccc2C1=O | / | -18.5 | / | / | / | 28.2µM*
COc1cc2c(C#N)c(N3CCCC3)nc(N)c2c(N)n1 | -31.4* | -55.4*! | -8.0% | 2.4% | 0.9% | 7.94µM*
Cc1cc(Br)ccc1-n1[nH]c(C)c(C=Nc2cccc3nsnc23)c1=O | -29.9 | -54.3* | 3.5% | 12.2% | 1.9% | ?
COc1cc(/C=C2\Oc3cc(O)ccc3C2=O)ccc1O | 1.7 | -0.1 | -2.6% | 16.4% | ? | 28.2µM*
O=C1c2ccccc2-c2onc3ccc(NCc4ccco4)c1c23 | -42.8* | -19.9 | 9.3% | ? | ? | 43.5%
Cc1ccc(C)c(OCCCC(C)(C)C(=O)O)c1 | 11.4 | -62.2*! | -0.2% | 3.5% | 4.7% | -8.0%
O=C1C=C(NCCc2cc(Br)c(O)c(Br)c2)C(=O)c2ncccc21 | / | ? | / | / | / | 3.55µM*
Cc1cc(C)c(S(=O)(=O)c2ccccc2C(=O)O)c(C)c1 | 8.1 | 6.2 | -2.7% | 8.9% | 4.3% | -13.7%
COCCN(CCOC)Cc1c(O)ccc2c1O/C(=C\c1ccco1)C2=O | -5.3 | -8.0 | -1.5% | 22.8% | ? | -18.2%
SMILES | FBPA coupling cs | PI4K2A inh | GALK inh | Eya2 inh | USP2a block | USP1 inh
CSCC[C@H](NC(=O)c1ccc(NC[C@@H](N)CS)cc1-c1ccccc1)C(=O)O | 0.1 | / | / | / | / | /
COc1ccccc1/C=N/NC(=O)CSc1ccc2ccccc2n1 | -33.1* | 4.2 | 1.4% | -0.2% | -7.1% | -23.6%
C1CCc2nc3c(nc2C1)CCCC3 | 3.0 | -0.8 | 1.3% | -6.4% | 0.1% | -8.0%
Nc1ccc2oc(=O)ccc2c1I | 2.9 | / | / | / | / | /
O=C1[C@H]2[C@H]3[C@H](O)[C@H](O)C/C(=N/OCc4ccccc4)[C@@H]3CC[C@@H]2C(=O)N1c1cccc(Oc2ccccc2)c1 | 2.2 | / | / | / | / | /
C#CCNC(=O)C[C@@H]1C(=O)N2CCCC3=C2[C@@]1(C(=O)OCC)CCC3 | / | -0.6 | / | / | / | /
COc1ccc(C(=O)c2nccc3cc(OC)c(OC)cc23)cc1OC | / | ? | / | -12.1% | -0.7% | 14.1µM*
Cc1ccc(NC(=O)Nc2ccc3c(c2)[C@]2(CC(=O)N(CC(C)C)C2c2ccccc2)C(=O)N3C)cc1Cl (some centres undefined) | / | -5.8 | / | / | / | /
CN(C(=S)Nc1ccccc1)c1ccccc1 | 4.1 | -3.2 | / | -8.4% | -8.3% | -6.4%
Nc1ccc2c(O)cc(S(=O)(=O)O)cc2c1 | / | -12.9 | / | / | / | ?
Oc1cccc2[nH]ccc12 | / | -0.9 | / | / | / | /
CC(C)(C)C1CCC(CC2=C(O)c3ccccc3C(=O)C2=O)CC1 (centres undefined) | / | -1.9 | / | / | / | /
CCOC(=O)c1c(-c2ccccc2)csc1NC(=O)/C(C#N)=C\c1ccc(O)c(OC)c1 | / | 12.0 | / | / | / | 15.8µM*
COc1ccc(SN=C2C(C)=CC(=O)C=C2C)cc1 | 3.2 | 3.1 | 16.6% | -7.4% | -2.1% | -15.0%
CCOC(=O)C(O)c1ccccc1 (centres undefined) | / | -2.3 | / | / | / | /
CC1CCN(Cc2c(O)ccc3c2O/C(=C\c2ccco2)C3=O)CC1 | -7.4 | 0.5 | / | 4.9% | 24.0% | 31.6µM*
CCN1CCN(Cc2c(O)ccc3c2O/C(=C\C=C\c2ccccc2OC)C3=O)CC1 | 4.4 | -6.2 | -5.5% | 3.8% | ? | 28.2µM*
C[C@]1(Cn2ccnn2)[C@H](C(=O)O)N2C(=O)C[C@H]2S1(=O)=O | / | 1.5 | / | / | / | /
N#C/C(=C/c1ccc(N2CCOCC2)o1)c1nc2ccccc2[nH]1 | -24.5 | -13.0 | -0.3% | ? | ? | 25.1µM*
